Each structure is given as a SMILES string. Active and inactive are the calls of the source. Where a call stands in place of a potency, no number is given. The call rests on the fitted dose curve; in most records, active means well fitted activation curve with a large enough effect in the repeat runs; inconclusive means weak or mixed curves; inactive means flat fitted curve, though single readings scatter.

This assay can be described thus: A CellTox Green Cytotoxicity Assay to monitor cytotoxicity in HepG2 cells - 0 hour (AID 1224882). Further: nearly all actives have a fitted effect of over 35% in size. Particulars: CellTox Green fluorescence; series mostly up to 76.8 µM. From the text: National Center for Advancing Translational Sciences [NCATS]
NIH Chemical Genomics Center [NCGC]
U.S. Environmental Protection Agency [EPA]
National Institutes of Environmental Health Sciences [NIEHS]
National Toxicology Program [NTP]
Cell-based models are critical for drug discovery. Determining the natural cytotoxic effects resulting from test compounds is an essential research activity. A CellTox Green Cytotoxicity Assay to monitor cytotoxicity in real time of continues cell culture during 40 hours of the compound treatment was used to screen Tox21 10K library compounds in HepG2 cells. CellTox Green Cytotoxicity Assay is a nonlytic, homogeneous, biofluorescent method to measure cytotoxicity in cell culture after experimental manipulation. The assay system uses a proprietary asymmetric cyanine dye that is excluded from viable cells but preferentially stains the dead cell's DNA. […] Viable cells produce no appreciable increases in fluorescence. Therefore, the fluorescence signal produced by the binding interaction with dead cell DNA is proportional to cytotoxicity.
The mixture of HepG2 cell suspension and reagents were dispensed at 600cells/6 ul/well in 1536-well tissue culture treated black solid bottom plates using a Multidrop dispenser. After the assay plates were incubated at a 37 C/5% CO2 incubator for 5 hours, 23 nL of compounds dissolved in DMSO, positive and negative controls was transferred to the assay plate by a pintool work station. The plates were incubated at 37 C for 40 hours. The fluorescence intensity were measured at 0h, 8h, 16h, 24h, 32h and 40h time points using ViewLux plate reader during compound treatment.
For the molecule `CNc1cnn(-c2cccc(C(F)(F)F)c2)c(=O)c1Cl`, the Potency result was “inactive”.
Consider `Cc1cccc(C)c1N`, for which the Potency result is “inactive”.
With `CCCCCCCCCCCCCCCCCC(=O)O`, the Potency entry is “inactive”.
In the case of `C[C@]12CC[C@H](O)CC1=CC[C@@H]1[C@@H]2CC[C@]2(C)C(=O)CC[C@@H]12`, the Potency entry was “inactive”.
Turning to `CNC(=O)O/N=C/C(C)(C)S(C)=O` (stereo not given), the Potency entry is “inactive”.
`CN1C(=O)CCS(=O)(=O)C1c1ccc(Cl)cc1` (stereo not given): the Potency entry was “inactive”.
Under `O=C(O)CCCc1ccc(N(CCCl)CCCl)cc1` stands “inactive”.
Consider `CNC(=O)O/N=C/C(C)(C)S(C)(=O)=O`, for which the Potency entry is “inactive”.
`COP(=S)(OC)Oc1ccc(SC)c(C)c1`: the Potency result was “inactive”.
To `N#Cc1cccc(C#N)c1` belongs “inactive”; to `Cc1cccc(N)c1C`, “inactive”; to `CN(C)C(=O)Cl`, “inactive”.
As to `N#Cc1ccccn1`, the Potency entry is “inactive”.
On to `Cc1ccc(N=C=O)cc1N=C=O`, for which the Potency entry was “inactive”.
To `CC(=O)C1CCOC1=O` (stereo not given) belongs “inactive”; to `CN(C)C(=O)Nc1cccc(C(F)(F)F)c1`, “inactive”; to `CC(=O)/C=C/c1ccccc1`, “inactive”.
On to `CSc1nnc(C(C)(C)C)c(=O)n1N`, for which the Potency entry was “inactive”.
With `CN(C)NC(=O)CCC(=O)O`, the Potency entry was “inactive”.
Regarding `CNCC(O)c1ccc(O)cc1` (stereo not given), the Potency result is “inactive”.
For `Oc1ccc(Cl)cc1`, the Potency entry is “inactive”.
In the case of `O=C(O)c1cc(Oc2ccc(C(F)(F)F)cc2Cl)ccc1[N+](=O)[O-]`, the Potency entry is “inactive”.
On to `CCOP(=S)(OCC)Oc1ccc([N+](=O)[O-])cc1`, for which the Potency result is “inactive”.
Consider `O=C/C=C/c1ccccc1`, for which the Potency result was “inactive”.
Turning to `CC12CC1(C)C(=O)N(c1cc(Cl)cc(Cl)c1)C2=O` (stereo not given), the Potency entry was “inactive”.
On to `Nc1cccc(Cl)c1`, for which the Potency result is “inactive”.
Take `O=S(=O)(O)OOS(=O)(=O)O`: the Potency result was “inactive”.
For `Cl/C=C/Cl`, the Potency entry was “inactive”.
As for `NNc1ccccc1`, the Potency result was “inactive”.
For the molecule `Cc1cc(O)ccc1Cl`, the Potency result was “inactive”.
Take `OCCCCO`: the Potency entry is “inactive”.
Consider `CCOP(=S)(OCC)Oc1cc(C)nc(C(C)C)n1`, for which the Potency entry was “inactive”.
With `Nc1ccc([As](=O)(O)O)cc1`, the Potency entry was “inactive”.
`Cc1ccc(N)cc1`: the Potency entry was “inactive”.
In the case of `Cc1ccc(O)c(C)c1`, the Potency entry is “inactive”.
As for `Nc1cc(Cl)cc(Cl)c1`, the Potency entry was “inactive”.
As to `ClCCOCCCl`, the Potency entry was “inactive”.
As for `COc1nc(NC(C)C)nc(NC(C)C)n1`, the Potency result was “inactive”.
As for `CNC(=O)O/N=C/C(C)(C)SC`, the Potency result was “inactive”.
Take `Oc1c(Br)cc(Br)cc1Br`: the Potency result was “inactive”.
